PubChem BioAssay (NCATS)
“And” between values parts separate entries of the source, which are not always exact repeats. Identical values can stand only once. Records with an inconclusive call do not appear. Where a call stands in place of a potency, no number is given. The source made the active and inactive calls. Unless noted, the call rests on the fitted dose curve; in most records, active means well fitted curve in the direction sought with a large enough effect; inconclusive means small, poorly fitted or top-dose-only effect, or another doubt; inactive means no such curve, though single readings can be large; an effect the other way counts as inactive or inconclusive.

Assays:
[1] = Cell Viability - BJ (AID 421; calls by dose curve;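 further: potency means the concentration at half of the fitted maximal effect; cells exposed to compound for 40 hours at 37 °C before readout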); conditions: BJ fibroblast viability, qHTS
Procedure, shortened: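 Cytotoxicity in human BJ foreskin fibroblasts is scored as loss of cellular ATP after a 40-hour exposure, measured by luciferase luminescence. Controls are DMSO and 100 uM tamoxifen.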

[2] = Cell Viability - Jurkat (AID 426;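 active means dose-dependent loss of cell ATP signal giving a full or clear fitted curve, ranked by lower potency value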; further: potency means the concentration at half of the fitted maximal effect); conditions: qHTS
Procedure, shortened: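 Jurkat (clone E6-1, human T-cell leukemia) cells, 5000/well in complete medium, were exposed to compound for 40 hr at 37 °C. Viability was read as intracellular ATP by CellTiter-Glo luminescence; AC50 came from Hill fits of concentration-response data.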

[3] = Cell Viability - Hek293 (AID 427;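 active means compounds whose dose-response curve shows a full or clear partial loss of cell viability, called from curve shape rather than a numeric limit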;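 further: potency means the concentration at half of the fitted maximal effect; cells exposed to compound for 40 hours at 37 °C before reading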); conditions: qHTS
Procedure, shortened: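 qHTS, human embryonic kidney (adenovirus-transformed) cells; 40 hr cpd, 37 °C; CellTiter-Glo ATP luminescence. Norm: DMSO = 0, 100 uM tamoxifen = 100% inhibition. Hill-fit AC50.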

[4] = Cell Viability - SK-N-SH (AID 435; calls by dose curve;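 further: potency means the concentration at half of the fitted maximal effect; compound exposure lasted 40 h at 37 °C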); conditions: SK-N-SH neuroblastoma cell viability qHTS
Procedure, shortened: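 SK-N-SH human neuroblastoma cells (1500/well) were exposed to compounds in complete medium for 40 h at 37 °C, and intracellular ATP was then measured by CellTiter-Glo luminescence. AC50 was taken from Hill fits, normalized to DMSO and 100 uM tamoxifen.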

[5] = Cell Viability - HUV-EC-C (AID 542); conditions: HUV-EC-C endothelial cell viability, qHTS; series mostly up to 92.2 µM; further: nearly all actives have a fitted effect of over 35% in size
Procedure, shortened: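 HUV-EC-C normal human vascular endothelial cells, 1000 cells/well, pre-incubated 5 hr at 37 °C, then exposed to compounds for 40 hr at 37 °C in complete medium. Viability measured as intracellular ATP by CellTiter-Glo luminescence; AC50 from Hill fits.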

[6] = Cell Viability - H-4-II-E (AID 543); conditions: H-4-II-E rat hepatoma viability; series mostly up to 92.2 µM; further: nearly all actives have a fitted effect of over 35% in size; further: potency means the concentration at half of the fitted maximal effect
Procedure, shortened: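 Rat hepatoma H-4-II-E cells (1500/well) were plated, incubated 5 hr at 37 °C, then exposed to compounds for 40 hr at 37 °C. Cellular ATP was read by CellTiter-Glo luminescence; AC50 came from Hill-equation fits of concentration-response data.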

[7] = Cell Viability - Renal Proximal Tubule (AID 545); conditions: renal proximal tubule cells viability; series mostly up to 91.7 µM; further: nearly all actives have a fitted effect of over 40% in size
Procedure, shortened: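 Primary rat renal proximal tubule cells (1000/well) were treated with compounds for 40 hr at 37 °C in complete medium. Intracellular ATP was measured by CellTiter-Glo luminescence, and AC50 values came from Hill-equation fits of concentration-response data.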

[8] = Cell Viability - LYMP2-015 (AID 971); conditions: LYMP2-015 lymphoblastoid cell viability; series mostly up to 92.2 µM; further: nearly all actives have a fitted effect of over 55% in size; further: potency means the concentration at half of the fitted maximal effect
Procedure, shortened: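 Human lymphoblastoid cells (2500/well) in complete medium were preincubated 5 hr at 37 C, then compound-treated 24 hr at 37 C. Intracellular ATP was read by CellTiter-Glo luminescence after 30 min at room temperature; AC50 came from Hill-equation concentration-response fits.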

[9] = Cell Viability - LYMP2-019 (AID 973); conditions: LYMP2-019 lymphoblastoid cell line viability; series mostly up to 92.2 µM; further: nearly all actives have a fitted effect of over 55% in size; further: potency means the concentration at half of the fitted maximal effect
Procedure, shortened: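 Human lymphoblastoid cells were seeded at 2500 cells/well, preincubated 5 hr at 37 C, then exposed to compounds for 24 hr at 37 C in complete medium. Intracellular ATP was measured by CellTiter-Glo luminescence; AC50 from Hill fits.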

[10] = Cell Viability - LYMP2-012 (AID 982); conditions: LYMP2-012 lymphoblastoid cell viability qHTS; series mostly up to 92.2 µM;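 further: cellular ATP by luciferase luminescence where a drop means cytotoxicity; cells exposed to compound for one day before reading; nearly all actives have a fitted effect of over 55% in size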; further: potency means the concentration at half of the fitted maximal effect
[11] = Cell Viability - LYMP2-020 (AID 986); conditions: series mostly up to 92.2 µM; further: nearly all actives have a fitted effect of over 55% in size; further: potency means the concentration at half of the fitted maximal effect
Procedure, shortened: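 Human lymphoblastoid cells, 2500/well, were pre-incubated 5 hr at 37 C, then exposed to compounds for 24 hr at 37 C in complete medium. Intracellular ATP was read by CellTiter-Glo luminescence, and AC50 was derived by Hill fitting of concentration-response data.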

[12] = Cell Viability - LYMP2-022 (AID 987); conditions: LYMP2-022 lymphoblastoid cell viability; series mostly up to 92.2 µM; further: nearly all actives have a fitted effect of over 55% in size; further: potency means the concentration at half of the fitted maximal effect
Procedure, shortened: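 Human lymphoblastoid cells, 2500/well, preincubated 5 hr at 37 C, then exposed to compounds over a concentration range for 24 hr at 37 C in complete medium. Viability read as intracellular ATP by CellTiter-Glo luminescence after 30 min at room temperature; AC50 from Hill fits.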

[13] = Cell Viability - LYMP2-026 (AID 989); conditions: LYMP2-026 lymphoblastoid cell viability, qHTS; series mostly up to 92.2 µM; further: nearly all actives have a fitted effect of over 50% in size; further: potency means the concentration at half of the fitted maximal effect
Procedure, shortened: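 Human lymphoblastoid cells (2500/well) in complete medium were preincubated 5 hr at 37 C, then exposed to compounds for 24 hr at 37 C. Cellular ATP was read by CellTiter-Glo luminescence; AC50 from Hill-equation fits of concentration-response data.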

[14] = Cell Viability - LYMP1-002 - Assay at 40 hr (AID 994); conditions: LYMP1-002 lymphoblastoid cell viability; series mostly up to 92.2 µM; further: nearly all actives have a fitted effect of over 60% in size
Procedure, shortened: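 Human lymphoblastoid cells, 2500/well in complete medium, were preincubated 5 hr at 37 C, then exposed to compounds for 40 hr at 37 C. Intracellular ATP was read by CellTiter-Glo luminescence after 30 min at room temperature; AC50 from Hill-equation fits.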

[15] = qHTS assay for small molecule agonists of retinoid X receptor alpha signaling (AID 588544; calls by dose curve); conditions: HEK293T RXRa-UAS-bla, beta-lactamase reporter, 18 h; 530 nm emission
[16] = target: Retinoic acid receptor RXR-alpha (Homo sapiens) (UniProt P19793); assay: as above; conditions: HEK293T RXRa-UAS-bla, beta-lactamase reporter, 18 h; series mostly up to 76.7 µM
[17] = target: Thyroid hormone receptor beta (Homo sapiens) (UniProt P10828); assay: qHTS assay for small molecule agonists of thyroid hormone receptor beta signaling (AID 588545; calls by dose curve; further: potency means the concentration at half of the fitted maximal effect); conditions: TR-UAS-bla GripTite HEK 293, beta-lactamase ratio, agonist mode, 18 h; series mostly up to 76.7 µM
Procedure, shortened: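 TR-UAS-bla-GripTite HEK 293 cells in medium with 2% charcoal/dextran FBS, 0.1 mM NEAA and 1 mM sodium pyruvate were treated with titrated compounds for 18 hrs at 37 C. Beta-lactamase reporter was read with CCF4 dye (ex 405, em 460/530 nm); EC50 from Hill fits.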

[18] = qHTS assay for small molecule antagonists of retinoid X receptor alpha signaling (AID 588546; active means well fitted inhibition curve with a large enough effect in the signal ratio, with a control signal flat, not every such curve was filed as active; the % refers to the signal ratio;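 further: cells stimulated with 9-cis-retinoic acid as agonist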); conditions: HEK293T RXRa-UAS-bla, beta-lactamase ratio, antagonist mode; measured here: W530 green channel, cytotoxicity proxy
Procedure, shortened: (§1)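 Beta-lactamase reporter inhibition, read as CCF4 fluorescence ratio (ex 405, em 460/530 nm) after 2 h at RT. HEK293T UAS-bla cells, 2500/well, were stimulated with 9-cis-RA at 500 or 100 nM final alongside test compound for 18 h at 37 C.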

[19] = target: Retinoic acid receptor RXR-alpha (Homo sapiens) (UniProt P19793); assay: as above; conditions: HEK293T RXRa-UAS-bla, beta-lactamase ratio, antagonist mode
Procedure, shortened: as §1

[20] = target: Voltage-gated inwardly rectifying potassium channel KCNH2 (Homo sapiens) (UniProt Q12809); assay: qHTS Assay for Small Molecule Inhibitors of the Human hERG Channel Activity (AID 588834); conditions: U2OS BacMam hERG, FluxOR thallium flux fluorescence; series mostly up to 92.2 µM;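 further: top concentration of the series differs between compounds; lower thallium flux fluorescence means stronger hERG block; nearly all actives have a fitted effect of over 50% in size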
Procedure, shortened: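 U2OS cells transduced with hERG via BacMam (MOI ~100), plated 2000/well, loaded with FluxOR thallium dye, compound ~10 min, then stimulation buffer; fluorescence decrease read kinetically; AC50 from Hill fits.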

Thyroid hormone receptor beta (Homo sapiens), sequence (P10828 whole entry, looked up): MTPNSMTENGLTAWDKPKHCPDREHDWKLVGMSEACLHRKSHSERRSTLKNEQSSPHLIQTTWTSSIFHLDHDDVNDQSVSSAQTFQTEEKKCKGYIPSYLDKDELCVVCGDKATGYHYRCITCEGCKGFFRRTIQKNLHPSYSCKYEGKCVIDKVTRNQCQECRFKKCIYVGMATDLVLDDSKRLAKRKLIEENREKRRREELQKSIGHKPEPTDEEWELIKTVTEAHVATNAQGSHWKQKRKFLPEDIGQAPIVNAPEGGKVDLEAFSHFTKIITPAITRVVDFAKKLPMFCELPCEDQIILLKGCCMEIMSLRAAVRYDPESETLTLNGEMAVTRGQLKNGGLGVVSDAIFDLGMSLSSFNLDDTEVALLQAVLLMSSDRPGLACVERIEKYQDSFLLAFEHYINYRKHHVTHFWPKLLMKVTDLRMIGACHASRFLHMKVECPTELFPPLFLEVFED
Retinoic acid receptor RXR-alpha (Homo sapiens), sequence (P19793 whole entry, looked up): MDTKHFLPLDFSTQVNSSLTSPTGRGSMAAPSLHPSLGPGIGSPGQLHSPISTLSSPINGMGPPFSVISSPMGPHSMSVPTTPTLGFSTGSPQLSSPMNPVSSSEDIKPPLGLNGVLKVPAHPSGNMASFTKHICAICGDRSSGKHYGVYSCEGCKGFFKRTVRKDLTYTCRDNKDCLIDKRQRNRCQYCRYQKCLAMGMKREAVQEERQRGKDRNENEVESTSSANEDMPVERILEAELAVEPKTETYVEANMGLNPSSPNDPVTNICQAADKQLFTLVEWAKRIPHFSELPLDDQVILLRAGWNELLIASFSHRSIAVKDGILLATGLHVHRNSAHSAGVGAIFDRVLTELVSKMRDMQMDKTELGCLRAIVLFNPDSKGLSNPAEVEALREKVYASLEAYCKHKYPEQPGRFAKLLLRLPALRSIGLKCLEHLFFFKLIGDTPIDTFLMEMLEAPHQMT
Voltage-gated inwardly rectifying potassium channel KCNH2 (Homo sapiens), sequence (Q12809 whole entry, looked up): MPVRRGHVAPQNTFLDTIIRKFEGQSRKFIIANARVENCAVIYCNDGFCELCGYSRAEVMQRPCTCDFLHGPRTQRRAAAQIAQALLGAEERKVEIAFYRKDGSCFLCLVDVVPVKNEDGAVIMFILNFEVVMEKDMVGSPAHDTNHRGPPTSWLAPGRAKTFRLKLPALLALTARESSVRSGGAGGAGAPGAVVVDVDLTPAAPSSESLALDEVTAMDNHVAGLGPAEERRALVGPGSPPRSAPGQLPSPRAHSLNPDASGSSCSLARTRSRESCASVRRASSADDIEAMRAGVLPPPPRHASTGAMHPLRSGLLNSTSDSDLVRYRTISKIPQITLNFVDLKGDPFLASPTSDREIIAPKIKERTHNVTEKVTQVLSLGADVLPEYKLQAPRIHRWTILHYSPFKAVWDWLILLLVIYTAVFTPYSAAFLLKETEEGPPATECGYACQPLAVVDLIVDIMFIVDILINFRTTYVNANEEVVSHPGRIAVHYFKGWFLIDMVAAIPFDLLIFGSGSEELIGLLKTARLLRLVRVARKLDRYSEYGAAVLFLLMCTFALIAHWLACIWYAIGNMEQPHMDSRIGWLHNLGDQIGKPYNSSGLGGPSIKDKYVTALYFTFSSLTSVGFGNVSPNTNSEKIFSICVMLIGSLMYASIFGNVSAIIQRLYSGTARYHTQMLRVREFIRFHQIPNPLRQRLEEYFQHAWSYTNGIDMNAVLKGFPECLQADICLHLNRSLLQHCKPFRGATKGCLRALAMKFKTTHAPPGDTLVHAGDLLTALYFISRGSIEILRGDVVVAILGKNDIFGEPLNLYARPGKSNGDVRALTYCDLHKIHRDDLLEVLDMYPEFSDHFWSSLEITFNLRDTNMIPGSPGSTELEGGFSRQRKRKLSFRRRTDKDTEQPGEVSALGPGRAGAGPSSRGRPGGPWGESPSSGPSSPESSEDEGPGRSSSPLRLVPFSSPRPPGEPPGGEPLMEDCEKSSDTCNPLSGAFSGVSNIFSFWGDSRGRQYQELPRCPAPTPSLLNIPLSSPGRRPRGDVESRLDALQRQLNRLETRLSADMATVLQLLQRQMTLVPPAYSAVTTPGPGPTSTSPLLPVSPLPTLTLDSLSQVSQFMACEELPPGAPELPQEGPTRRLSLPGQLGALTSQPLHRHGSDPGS

| Compound | Potency [1] | Potency [2] | Potency [3] | Potency [4] | Potency [5] | Potency [6] | outcome [7] | Potency [8] | Potency [9] | Potency [10] | Potency [11] | Potency [12] | Potency [13] | Potency [14] | max response [15] | outcome [16] | Potency [17] | max response [18] | max response [19] | Potency [20] |
| --- | --- | --- | --- | --- | --- | --- | --- | --- | --- | --- | --- | --- | --- | --- | --- | --- | --- | --- | --- | --- |
| OCCOCCO | > 92 µM (inactive) | > 92 µM (inactive) | > 92 µM (inactive) | > 92 µM (inactive) | inactive | inactive | inactive | inactive | inactive | inactive | inactive | inactive | inactive | inactive | -9.96% | inactive | inactive | 2.28% | 1.12% (inactive) | inactive |
| CCSC(=O)N1CCCCCC1 | > 92 µM (inactive) | > 92 µM (inactive) | > 92 µM (inactive) | > 92 µM (inactive) | inactive | inactive | inactive | inactive | inactive | inactive | inactive | inactive | inactive | inactive | -15.2% and -3.96% | inactive | inactive | -11.6% and -2.5% | -8.27% (inactive) and -1.48% (inactive) | inactive |
| c1ccc(Nc2ccc(Nc3ccccc3)cc2)cc1 | > 92 µM (inactive) | > 92 µM (inactive) | > 92 µM (inactive) | > 92 µM (inactive) | inactive | 7.94 µM (active) | – | inactive | inactive | inactive | inactive | – | inactive | inactive | 0.613% | inactive | inactive | -12.1% | -13.3% (inactive) | – |
| CCN(CC)N=O | > 92 µM (inactive) | > 92 µM (inactive) | > 92 µM (inactive) | > 92 µM (inactive) | inactive | inactive | inactive | inactive | inactive | inactive | inactive | inactive | inactive | inactive | -8.19% | inactive | inactive | -3.04% | 1.08% (inactive) | inactive |
| CN(C)c1ccc(N=Nc2ccccc2)cc1 | > 92 µM (inactive) | – | – | > 92 µM (inactive) | inactive | – | – | – | inactive | inactive | inactive | inactive | inactive | inactive | -0.567% | inactive | inactive | -11.2% | -20.4% (inactive) | inactive |
| O=[N+]([O-])c1cccc(CCl)c1 | – | – | > 92 µM (inactive) | > 92 µM (inactive) | – | 50.1 µM (active) | inactive | – | – | inactive | – | – | inactive | inactive | 10.9% | inactive | inactive | 8.94% | -0.788% (inactive) | inactive |
| BrCC(Br)(Br)Br | > 92 µM (inactive) | – | – | > 92 µM (inactive) | inactive | – | inactive | 15.8 µM (active) | – | 12.6 µM (active) | 15.8 µM (active) | 7.94 µM (active) | – | inactive | 19.6% | inactive | – | 2.45% | 23.1% (inactive) | inactive |
| N#C/C=C/C#N | – | 20.8 µM (active) | – | 24.4 µM (active) | – | 50.1 µM (active) | inactive | 50.1 µM (active) | 31.6 µM (active) | 20 µM (active) | 31.6 µM (active) | 15.8 µM (active) | 39.8 µM (active) | inactive | – | – | – | – | – | inactive |
| Oc1cc(Cl)c(Cl)c(Cl)c1 | – | – | – | – | – | 63.1 µM (active) | – | inactive | – | – | – | – | – | inactive | – | – | – | – | – | inactive |
| [C-]1=CC=CC1.[C-]1=CC=CC1.[Cl-].[Cl-].[Ti+4] | – | 55.7 µM (active) | – | – | inactive | inactive | inactive | – | – | – | – | – | – | – | – | – | inactive | – | – | inactive |
| c1ccc2c(c1)ccc1cc3c(ccc4ccccc43)cc12 | – | – | – | – | – | – | – | – | – | – | – | – | – | – | – | – | 39.8 µM (active) | – | – | – |
| Nc1ccc(-c2ccc(N)c(Cl)c2)cc1Cl | – | 19 µM (active) | – | 3.05 µM (active) | – | 31.6 µM (active) | – | inactive | inactive | inactive | inactive | – | – | – | – | – | inactive | -2.3% and -7.33% | -19% (inactive) and -20.8% (inactive) | inactive |
| Oc1cc(Cl)c(Cl)c(Cl)c1Cl | – | 54.1 µM (active) | – | – | – | – | – | inactive | inactive | – | – | inactive | inactive | inactive | – | – | inactive | – | – | inactive |
| Clc1ccc(C(c2ccccc2Cl)C(Cl)(Cl)Cl)cc1 (stereo not drawn) | > 92 µM (inactive) | – | – | – | inactive | – | inactive | inactive | inactive | – | inactive | inactive | inactive | inactive | – | – | inactive | 5.48% | -26% (inactive) | – |
